The source of these data is PubChem BioAssay.

Experiment [1] in a line: antimalarial activity against Dd2 strain (AID 2302;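 active = growth inhibition above 50% at the single 2 µM test dose, taken to imply half-maximal potency below 2 µM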;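 also: 0% = DMSO untreated growth and 100% = chloroquine plus artemisinin killed control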). To be noted: P. falciparum Dd2 in RBCs, LDH growth readout, 72 h; at 2 µM; hits give high values.
Experiment [2] is described as follows: HepG2 cytotoxicity, primary screen, cytotoxicity control for P. falciparum antimalarial project, cell-based, ATP luminescence (AID 2303;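 active = inhibition above 50%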;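 also: 0% = DMSO wells and 100% = digitonin-killed cells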). The settings on record: HepG2 viability, 24-48 h, at 10 µM, hits give high values.
For experiment [3], the target named is L-lactate dehydrogenase (Plasmodium falciparum (isolate CDC / Honduras)) (UniProt Q27743). Description: PfLDH activity inhibition – cell lysate, 3D7 strain, counter-screen for P. falciparum growth inhibition project (AID 2304).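 Also: 0% = vehicle and 100% = reference inhibitor.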 To be noted: P. falciparum 3D7 crude extract, LDH APAD/NBT absorbance; at 2 µM; hits give high values.
Experiment [4] is described as follows: inhibition of 3D7 malaria parasite growth – strain 3D7 (AID 2306).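 Also: 0% = DMSO wells and 100% = chloroquine plus artemisinin control wells.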 To be noted: P. falciparum 3D7 erythrocytic growth, LDH absorbance, 72 h; at 2 µM; hits give high values.
The target of experiment [5] is Calcium-dependent protein kinase 1 (Plasmodium falciparum (isolate 3D7)) (UniProt P62344). Nature of the experiment: PfCDPK1 kinase inhibitors, biochemical, TCAMS library (AID 1159585; cut-off not given, nearly all actives have IC50 up to about 0.98 µM;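 also: inhibitors leave more ATP so luminescence rises with inhibition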). The settings on record: recombinant PfCDPK1, Kinase-Glo ATP depletion luminescence. (Kinase-Glo reads ATP consumption through a luciferase reaction.)
For experiment [6], the target named is Plasmodium falciparum protein kinase 6 (PK6, PF3D7_1337100) (UniProt Q8IDW1). Nature of the experiment: PfPK6 kinase inhibitors, biochemical, TCAMS library (AID 1159586). The settings on record: recombinant PfPK6, Kinase-Glo ATP depletion luminescence.
The target in experiment [7] is Protein kinase 7 (PK7), Plasmodium falciparum 3D7 (PF3D7_0213400) (UniProt Q7YTF7). Nature of the experiment: inhibition of Plasmodium PK7 catalytic activity – biochemical, TCAMS antimalarial set, Kinase-Glo luminescence (AID 1159587). To be noted: recombinant PfPK7, Kinase-Glo ATP depletion luminescence.
The target of experiment [8] is Calcium-dependent protein kinase 4 (Plasmodium falciparum (isolate 3D7)) (UniProt Q8IBS5). Nature of the experiment: PfCDPK4 kinase inhibitors, biochemical, TCAMS library (AID 1159588; cut-off not given, nearly all actives have IC50 up to about 0.91 µM). To be noted: recombinant PfCDPK4, Kinase-Glo ATP depletion luminescence.

SMILES strings stand for the structures. A number with no mark means an inactive call. For some of these results: Potency and affinity values are given separately. Activity calls are given as the source filed them. Unless noted, no rule for the calls is given here.

Sequence of Plasmodium falciparum protein kinase 6 (PK6, PF3D7_1337100) (Q8IDW1 1-305): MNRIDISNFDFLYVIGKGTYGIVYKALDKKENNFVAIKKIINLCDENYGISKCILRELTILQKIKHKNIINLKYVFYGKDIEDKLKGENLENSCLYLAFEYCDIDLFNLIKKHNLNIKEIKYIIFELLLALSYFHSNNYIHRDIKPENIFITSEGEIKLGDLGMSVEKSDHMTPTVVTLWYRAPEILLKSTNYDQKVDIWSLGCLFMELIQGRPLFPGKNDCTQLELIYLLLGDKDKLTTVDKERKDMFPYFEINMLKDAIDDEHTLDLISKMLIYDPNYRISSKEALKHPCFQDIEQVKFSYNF
Sequence of Protein kinase 7 (PK7), Plasmodium falciparum 3D7 (PF3D7_0213400) (Q7YTF7 1-343): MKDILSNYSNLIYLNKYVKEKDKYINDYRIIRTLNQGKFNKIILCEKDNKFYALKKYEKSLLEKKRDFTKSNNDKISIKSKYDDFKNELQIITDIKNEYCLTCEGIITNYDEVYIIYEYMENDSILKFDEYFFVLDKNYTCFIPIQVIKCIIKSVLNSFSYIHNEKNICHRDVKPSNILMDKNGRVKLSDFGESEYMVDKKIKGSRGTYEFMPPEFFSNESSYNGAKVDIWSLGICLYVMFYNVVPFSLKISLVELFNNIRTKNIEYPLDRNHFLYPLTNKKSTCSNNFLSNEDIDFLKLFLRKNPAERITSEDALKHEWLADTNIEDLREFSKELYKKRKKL
Sequence of Calcium-dependent protein kinase 1 (Plasmodium falciparum (isolate 3D7)) (P62344 whole entry, looked up): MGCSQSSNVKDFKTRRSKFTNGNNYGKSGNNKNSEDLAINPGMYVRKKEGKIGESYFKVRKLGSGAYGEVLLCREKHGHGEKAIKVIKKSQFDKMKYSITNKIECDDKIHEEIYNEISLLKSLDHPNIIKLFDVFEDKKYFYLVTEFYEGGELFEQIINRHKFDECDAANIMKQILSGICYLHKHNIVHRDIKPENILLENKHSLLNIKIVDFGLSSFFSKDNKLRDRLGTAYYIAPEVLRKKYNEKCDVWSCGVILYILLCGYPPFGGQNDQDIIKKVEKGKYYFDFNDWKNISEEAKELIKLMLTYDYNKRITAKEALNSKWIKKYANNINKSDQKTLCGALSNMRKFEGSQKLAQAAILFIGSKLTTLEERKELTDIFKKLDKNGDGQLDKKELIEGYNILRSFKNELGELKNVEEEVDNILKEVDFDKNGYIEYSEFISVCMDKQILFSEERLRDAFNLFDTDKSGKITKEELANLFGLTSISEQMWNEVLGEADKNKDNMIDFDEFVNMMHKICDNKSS
Sequence of Calcium-dependent protein kinase 4 (Plasmodium falciparum (isolate 3D7)) (Q8IBS5 whole entry, looked up): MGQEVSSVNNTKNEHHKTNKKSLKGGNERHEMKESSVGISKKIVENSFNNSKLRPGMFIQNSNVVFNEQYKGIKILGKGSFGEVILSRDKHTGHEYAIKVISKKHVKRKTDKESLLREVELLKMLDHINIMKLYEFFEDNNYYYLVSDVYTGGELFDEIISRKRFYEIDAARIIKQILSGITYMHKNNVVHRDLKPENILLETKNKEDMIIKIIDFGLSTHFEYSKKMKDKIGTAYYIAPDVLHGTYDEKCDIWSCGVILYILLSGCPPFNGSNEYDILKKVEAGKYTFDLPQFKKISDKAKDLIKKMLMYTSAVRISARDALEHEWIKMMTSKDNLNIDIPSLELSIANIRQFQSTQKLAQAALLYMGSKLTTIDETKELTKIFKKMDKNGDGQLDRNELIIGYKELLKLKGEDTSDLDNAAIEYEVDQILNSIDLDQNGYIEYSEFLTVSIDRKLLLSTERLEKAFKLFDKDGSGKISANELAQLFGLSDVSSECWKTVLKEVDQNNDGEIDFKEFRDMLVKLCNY
Sequence of L-lactate dehydrogenase (Plasmodium falciparum (isolate CDC / Honduras)) (Q27743 whole entry, looked up): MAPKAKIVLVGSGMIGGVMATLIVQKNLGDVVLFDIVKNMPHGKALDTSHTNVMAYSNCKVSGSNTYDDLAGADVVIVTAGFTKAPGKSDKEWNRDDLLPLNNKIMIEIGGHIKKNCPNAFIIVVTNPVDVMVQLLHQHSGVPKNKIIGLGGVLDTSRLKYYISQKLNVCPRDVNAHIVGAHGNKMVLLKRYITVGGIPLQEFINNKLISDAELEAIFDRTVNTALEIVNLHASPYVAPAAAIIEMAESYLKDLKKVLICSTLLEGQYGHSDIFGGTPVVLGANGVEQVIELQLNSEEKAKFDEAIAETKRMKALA

In general, inhibition refers to the relative decrease from the control value, in per cent. For `COCCNCc1ncsc1-c1ccc2c(Nc3cc(O)ccc3C)ccnc2c1`, the results for the growth inhibition in experiment [1] and in experiment [4] were 40% and 101% (active), respectively. Also, the inhibition is 9% in experiment [2] and 6% in experiment [3]. In addition, the outcome in experiment [5], in experiment [6], in experiment [7] and in experiment [8] was inactive.

Regarding `Cc1cc(I)ccc1Nc1nc2nonc2nc1Nc1ccc(I)cc1C`, the values for the growth inhibition in experiment [1] and in experiment [4] were 96% (active) and 100% (active), respectively. Besides, the inhibition in experiment [2] was 78% (active); in experiment [3], -2%. For the same compound, the result in experiment [5], in experiment [6], in experiment [7] and in experiment [8] was inactive.

On to `Cc1cccc2[nH]c(-c3ccc(-c4ccc(CN5CCCC(N)C5)cc4)s3)nc12` (stereo not given), for which the growth inhibition is 100% (active) in experiment [1] and 101% (active) in experiment [4]. The inhibition was 29% in experiment [2] and -9% in experiment [3]. For the same compound, the result in experiment [5], in experiment [6], in experiment [7] and in experiment [8] was inactive.

Take `CNC(=O)CSc1nnc(-c2ccc(C)cc2)c(-c2ccc(C)cc2)n1`: the growth inhibition in experiment [1] was 49%; in experiment [4] it was 94% (active). In addition, the values for the inhibition in experiment [2] and in experiment [3] were 2% and -3%, respectively. In addition, the outcome in experiment [5], in experiment [6], in experiment [7] and in experiment [8] was inactive.

Consider `CC(C)(C)N1CCC(N(Cc2ccc(-c3ccc(C(F)(F)F)cc3)cc2)C(=O)Cn2c(CCc3cccc(F)c3F)nc(=O)c3cccnc32)CC1`, for which the growth inhibition in experiment [1] is 53% (active); in experiment [4] it was 100% (active). Also, the results for the inhibition in experiment [2] and in experiment [3] were 94% (active) and 3%, respectively. Further, the outcome in experiment [5], in experiment [6], in experiment [7] and in experiment [8] was inactive.

Regarding `COc1ccc(CCNCCCCCNCCc2ccc(Cl)cc2)cc1OC`, the growth inhibition in experiment [1] was -2%; in experiment [4], 101% (active). Further, the inhibition was 32% in experiment [2] and -11% in experiment [3]. Moreover, the result in experiment [5], in experiment [6], in experiment [7] and in experiment [8] was inactive.

For the compound `Oc1cccc(Nc2ccnc3cc(-c4ccccn4)ccc23)c1`, the growth inhibition in experiment [1] is 98% (active); in experiment [4], 96% (active). For the same compound, the inhibition is 24% in experiment [2] and -3% in experiment [3]. Also, the result in experiment [5], in experiment [6], in experiment [7] and in experiment [8] was inactive.

Take `CC(C)CNC(=S)N1CCCN(c2nc3ccc(Cl)cc3s2)CC1`: the figures for the growth inhibition in experiment [1] and in experiment [4] were 11% and 95% (active), respectively. Moreover, the inhibition in experiment [2] was 28%; in experiment [3], -3%. For the same compound, the result in experiment [5], in experiment [6], in experiment [7] and in experiment [8] was inactive.

Take `O=C(/C=C/c1ccc(Cl)c(Cl)c1)NCCCCCN1CCC(NC(=O)NCCc2ccccc2)CC1`: the growth inhibition in experiment [1] is 7%; in experiment [4], 100% (active). The inhibition in experiment [2] is 23%; in experiment [3], 2%. For the same compound, the outcome in experiment [5], in experiment [6], in experiment [7] and in experiment [8] was inactive.

For `O=C(NC1CCN(c2ccnc3cc(Cl)ccc23)C1)c1ccc(C(F)(F)F)cc1` (stereo not given), the growth inhibition in experiment [1] was 57% (active); in experiment [4], 101% (active). Further, the inhibition in experiment [2] was 37%; in experiment [3], 4%. Further, the result in experiment [5], in experiment [6], in experiment [7] and in experiment [8] was inactive.

In the case of `CN(C)CCNCc1ccc(-c2ccc(-c3nc4ccccc4[nH]3)s2)cc1`, the results for the growth inhibition in experiment [1] and in experiment [4] were 100% (active) and 101% (active), respectively. In addition, the inhibition in experiment [2] is -2%; in experiment [3], 1%. Further, the outcome in experiment [5], in experiment [6], in experiment [7] and in experiment [8] was inactive.

Turning to `Cc1cccc(OC(C)C(=O)Nc2cc(C(F)(F)F)ccc2N2CCOCC2)c1` (stereo not given), the values for the growth inhibition in experiment [1] and in experiment [4] were 98% (active) and 100% (active), respectively. Further, the inhibition in experiment [2] was 2%; in experiment [3], -3%. Moreover, the result in experiment [5], in experiment [6], in experiment [7] and in experiment [8] was inactive.

Consider `CN(C)c1ccc(CN2CCC(NC(=O)c3ccc(-c4ccccc4F)s3)CC2)cc1`, for which the growth inhibition in experiment [1] was 27%; in experiment [4], 86% (active). Further, the inhibition in experiment [2] is 41%; in experiment [3], -3%. Further, the outcome in experiment [5], in experiment [6], in experiment [7] and in experiment [8] was inactive.

On to `CN(C)C(CNC(=O)c1cc(-c2ccncc2)c(-c2ccc(NC(=O)Nc3cccc(F)c3)cc2)o1)c1ccccc1` (stereo not given), for which the growth inhibition is 99% (active) in experiment [1] and 100% (active) in experiment [4]. In addition, the results for the inhibition in experiment [2] and in experiment [3] were 11% and 3%, respectively. Moreover, the result in experiment [5], in experiment [6], in experiment [7] and in experiment [8] was inactive.

For the compound `O=C(Nc1ccccc1)N(Cc1cccc(-c2ccc(CNCc3ccc4c(c3)OCO4)cc2)c1)C1CCN(Cc2ccccc2)CC1`, the growth inhibition in experiment [1] was 82% (active); in experiment [4] it was 102% (active). The inhibition was 27% in experiment [2] and 7% in experiment [3]. Further, the outcome in experiment [5], in experiment [6], in experiment [7] and in experiment [8] was inactive.

As for `Cc1ccc(O)c(-c2cc(C(=O)Nc3ccc(S(=O)(=O)N4CCCCCC4)cc3)[nH]n2)c1`, the values for the growth inhibition in experiment [1] and in experiment [4] were 80% (active) and 100% (active), respectively. Besides, the inhibition in experiment [2] is 25%; in experiment [3], 4%. For the same compound, the result in experiment [5], in experiment [6], in experiment [7] and in experiment [8] was inactive.

Regarding `N[C@@H](Cc1ccc(O)cc1)C(=O)NC(c1ccccc1)c1c(O)ccc2ccccc12` (stereo not given in full), the growth inhibition in experiment [1] and in experiment [4] was 95% (active) in each case. Besides, the inhibition is 6% in experiment [2] and 2% in experiment [3]. Further, the result in experiment [5], in experiment [6], in experiment [7] and in experiment [8] was inactive.

For the compound `O=C(OCc1ccccc1)N1CCc2c([nH]c3ccccc23)C1CCC(F)(F)F` (stereo not given), the growth inhibition is 81% (active) in experiment [1] and 94% (active) in experiment [4]. In addition, the results for the inhibition in experiment [2] and in experiment [3] were 0% and 3%, respectively. Besides, the result in experiment [5], in experiment [6], in experiment [7] and in experiment [8] was inactive.

As for `Nc1nc(N)c2c(ccc3c2cnn3S(=O)(=O)N2CCCC2)n1`, the growth inhibition in experiment [1] is 3%; in experiment [4], 93% (active). Besides, the inhibition in experiment [2] was 70% (active); in experiment [3], 2%. In addition, the result in experiment [5], in experiment [6], in experiment [7] and in experiment [8] was inactive.

As to `O=C(NCc1ccc(F)cc1)c1cc(Br)cc(N2CCN(c3ccncc3)CC2)c1`, the growth inhibition in experiment [1] is 59% (active); in experiment [4], 80% (active). Also, the values for the inhibition in experiment [2] and in experiment [3] were 36% and -2%, respectively. In addition, the outcome in experiment [5], in experiment [6], in experiment [7] and in experiment [8] was inactive.
